From PubChem BioAssay
L3MBTL1 block: inhibitors of human L3MBTL1; Q9Y468; AlphaScreen L3MBTL1–H3K9me1 peptide binding; Potency, µM (series often up to 57.1 µM), most hits filed as inhibitors; hit rate 0.66% among 230,000; AID 485360; also: nearly all actives have a fitted effect of over 60% in size
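AlphaScreen assay: L3MBTL1 (50 nM final) was preincubated 30 min at room temperature with biotinylated H3(1-15)K9me1 peptide (75 nM final), then 30 min with library compounds; streptavidin donor and nickel chelate acceptor beads (10 ug/mL final) added, 30 min dark.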
G9a inh: inhibitors of human histone lysine methyltransferase G9a; G9a H3K9 monomethylation, AlphaScreen, 2 h; Potency, µM (top dose mostly 102 µM), most hits filed as inhibitors; hit rate 8.8% among 350,000; AID 504332; also: nearly all actives have a fitted effect of over 75% in size
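Using a bead-based AlphaScreen, monomethylated H3K9 product from 2 h room-temperature reactions (G9a 20 nM, peptide 500 nM, SAM 20 uM) was detected with 0.5 ug/mL rabbit anti-H3K9me1 antibody.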
JMJD2A Tudor: blocks the human JMJD2A Tudor domain; AlphaScreen JMJD2A-Tudor / H3K4me3 peptide binding; Potency, µM (titrated, usually from 114 µM), most hits filed as inhibitors; hit rate 4.4% among 390,000; also: nearly all actives have a fitted effect of over 50% in size
BAZ2B inh: inhibitors of human BAZ2B bromodomain | Q9UIF8 | AlphaScreen BAZ2B-H3K14Ac peptide displacement | Potency, µM (highest dose often 114 µM), actives largely listed as inhibitors | hit rate 4.4% among 360,000; also: nearly all actives have a fitted effect of over 60% in size
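Compounds, titrated to a top concentration of 110 uM, were incubated 30 min at room temperature with preformed BAZ2B/acetyl-K14 H3 peptide complex (50 nM each). Proximity signal was measured by AlphaScreen after 20 min with beads.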
HP1b binding inh: inhibitors of HP1-beta chromodomain binding to methylated histone tails; P83916; AlphaScreen HP1-beta / biotin-H3K9me3 peptide binding; Potency, µM (titrated, usually from 114 µM), usual class: inhibitors; hit rate 0.56% among 390,000; also: nearly all actives have a fitted effect of over 70% in size
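Compound inhibition of the preformed complex between 50 nM HP1-beta and 50 nM biotinylated H3K9me3 peptide was read by AlphaScreen. Buffer was PBS pH 7.4 with 0.01% Tween-20. Incubations ran 30 min at room temperature, with 10 ug/mL donor/acceptor beads.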
A number is an active result; i = inactive; ? = inconclusive; nt = no result shown; ! = a repeat was not active; [ ] = remark or other dose. A selection: hits, their analogues and other compounds. The true share with any hit is near 11%. Calls follow the shape of the dose curve; as a rule, active = well fitted inhibition curve with a large enough effect; inconclusive = small, poorly fitted or top-dose-only effect; inactive = no such curve, though single readings can be large or run the other way.

SMILES	L3MBTL1 block	G9a inh	JMJD2A Tudor	BAZ2B inh	HP1b binding inh
O=S(=O)(NCc1ccc(F)cc1)c1ccc2[nH]c3c(c2c1)CCCC3	nt	8.91µM	?	?	i
O=C(CCC1CCCN(C2C3CC4CC(C3)CC2C4)C1)NCc1ccc(F)c(F)c1 (configuration not stated)	i	nt	i	i	i
C(=N\Nc1nc(Nc2ccccc2)nc(N2CCOCC2)n1)/c1c[nH]c2ccccc12	i	nt	50.1µM	31.6µM	i
CCc1ccccc1N1CC(c2nnc(NC(=O)c3ccco3)s2)CC1=O (configuration not stated)	nt	i	i	i	i
CCCN(CC(=O)Nc1ccccc1OC)Cc1c(O)ccc2ccccc12	nt	3.5µM	56µM	?	?
CCOc1cccc(C2C=C(c3ccc4c(c3)OCO4)NC(c3cccc(Br)c3)N2)c1O (configuration not stated)	nt	nt	i	nt	i
Cc1ccc(SC2CC(=O)N(c3ccc4c(c3)OCCO4)C2=O)cc1 (configuration not stated)	i[11.4 µM]	?	i	i	i
COc1ccc2[nH]c(C(=O)O)c(NC(=O)c3cc(OC)c(OC)c(OC)c3)c2c1	nt	?	i	i	i
Clc1ccccc1CN1CCN(c2ncccn2)CC1	i	32µM	1µM	?	?
Cc1cc(C)c2cc(CN(CCN3CCCC3)C(=O)Nc3ccc(F)cc3)c(=O)[nH]c2c1	i	?	i	i	i
CC(C)N(C(C)C)S(=O)(=O)c1ccc(N2CCc3ccccc3C2)nc1	nt	?	i	i	i
COC(=O)c1ccc(C(=O)N2CCCC(Nc3ccc(C(C)C)cc3)C2)cc1 (configuration not stated)	nt	79µM	?	?	i
CCc1ccc2oc(-c3cc(N)ccc3Cl)nc2c1	nt	i[12.7 µM]	i	?	i
CC(=O)Nc1cccc(/C(C)=N/Nc2ccc(S(=O)(=O)Nc3ccccc3C(=O)O)cc2[N+](=O)[O-])c1	nt	nt	35.5µM	nt	?
Cc1c(C(=O)O)cnc2c([N+](=O)[O-])cnn12	?	56µM	8.9µM	i	i
COc1ccc(C2/C(=C(\O)c3ccc4c(c3)OCCO4)C(=O)C(=O)N2CCCn2ccnc2)cc1 (configuration not stated)	nt	?	i	?	i
CCOC(=O)C1CCN(Cc2ccc(N(C)C)cc2)CC1	nt	?	3.5µM	45µM	?
CCSc1nc2sc3c(c2c(=O)[nH]1)CCc1ccccc1-3	i	50.1µM	i	i	i
COc1cccc(NC(=O)CSc2nccn2C2CCCC2)c1	nt	i	i	?	i
CCN(C(=S)NC(=O)C1CC1)c1ccccc1	nt	35µM	i	i	i
Cc1nn(C)c(Cl)c1C(=O)NCC(=O)Nc1ccc(C(C)C)cc1	nt	i	i	i	i
CC1Cc2cc(/C(O)=C3/C(=O)C(=O)N(CCCn4ccnc4)C3c3ccc(Br)cc3)ccc2O1 (configuration not stated)	nt	nt	i	i	i
Cc1cc(C)n(-c2nc3cc(Cl)ccc3nc2N2CCN(c3ccccc3F)CC2)n1	nt	i	i	i	i
COc1cc(C(=O)OCC(=O)c2cc(C)n(CC3CCCO3)c2C)ccc1OCC(=O)N1CCOCC1 (configuration not stated)	nt	nt	i	nt	i
CCOC(=O)c1c(NC(=O)/C=C/c2ccc(OCC)cc2)sc(C(C)=O)c1C	nt	i	i	i	i
SMILES	L3MBTL1 block	G9a inh	JMJD2A Tudor	BAZ2B inh	HP1b binding inh
COc1ccc(NC(=O)c2cc3ccccc3cc2OC)cc1	i	i	?	i	?
COCCNC(=O)c1cc(S(=O)(=O)N2CCOCC2)ccc1SCc1cccc(OC)c1OC	nt	28µM	i	i	i
C/C(=N/NC(=O)CNC(=O)c1cccnc1)c1cccc([N+](=O)[O-])c1	nt	i	i	i	i
Cc1cccc(N=Nc2cnc(N)s2)c1	i	28µM	45µM	?	?
CCOc1ccc(NC(=O)CN2CCN(C(=O)c3ccco3)CC2)cc1S(=O)(=O)N1CCCC1	i	i[12.7 µM]	i	i	i
C/C(=N\N=c1/scc(C)n1Cc1ccco1)c1cccc([N+](=O)[O-])c1	?	?	25µM	10µM	?
c1cncc(-c2csc(-c3cccnc3)n2)c1	nt	i	i	i	i
FC(F)(F)c1cccc(N2CCN(c3nc4ccccc4n4cnnc34)CC2)c1	nt	i	i	i	i
CCCOc1ccccc1NC(=O)CC1Nc2ccccc2NC1=O (configuration not stated)	i	i	i	i	i
Cc1c(Cl)ccc2c1NC(=O)[C@]21[C@@H]2C(=O)N(Cc3ccccc3)C(=O)[C@@H]2[C@@H]2CCCN21	i	45µM	i[11.4 µM]	i	i
COC(=O)c1c(NC(=O)C2c3ccccc3Oc3ccccc32)sc2c1CCC(C)C2 (configuration not stated)	nt	i	i	i	i
O=C(NCc1ccccn1)c1ccc(/C=N/O)nc1	i	i	17.8µM	44.7µM	i
COc1ccc(N2CCN(Cc3nc(-c4ccccc4)no3)CC2)cc1	i	nt	?	i	?
CN1C(C(=O)Nc2ccc(C(=O)O)cc2)=C(O)c2ccccc2S1(=O)=O	i	?	79µM	i	i
CN(C)c1ccc(CNC(=O)CCCn2ccc3cc(S(=O)(=O)N4CCCC4)ccc32)cc1	nt	8.91µM	?	?	i
